Assay results from PubChem BioAssay (NCATS).
Inconclusive results are not listed. The source made the active and inactive calls. Calls come from the whole dose curve; as a rule, active = well fitted inhibition curve with a large enough effect; inconclusive = small, poorly fitted or top-dose-only effect; inactive = flat fitted curve, though single readings scatter.

Experiments:
Test in all cases: qHTS profiling for inhibitors of Plasmodium falciparum proliferation (AID 504749); note: nearly all actives have a fitted effect of over 60% in size
Conditions in all cases: P. falciparum in erythrocytes, SYBR Green DNA, 72 h; series mostly up to 28.7 µM
CP252 = tested on: CP252
Outline: (§1)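 Readout was DNA-dye fluorescence from lysed cultures, ex 485/em 535 nm. Parasitized red cells had grown 72 h with compound; data scaled between 0.29 uM artemisinin and DMSO wells and corrected using vehicle-only plates.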

CP256 = tested on: CP256
Outline: as §1

CP260 = tested on: CP260
Outline: as §1

CP262 = tested on: CP262
Outline: as §1

CP265 = tested on: CP265
Outline: as §1

CP268 = tested on: CP268
Outline: as §1

CP269 = tested on: CP269
Outline: as §1

CP286 = tested on: CP286
Outline: as §1

CP291 = tested on: CP291
Outline: as §1

CP297 = tested on: CP297
Outline: as §1

CP305 = tested on: CP305
Outline: as §1

CP315 = tested on: CP315
Outline: as §1

CP325 = tested on: CP325
Outline: as §1

CP329 = tested on: CP329
Outline: as §1

CP335 = tested on: CP335
Outline: as §1

DFO2036 = tested on: DFO2036
Outline: as §1

DIV14 = tested on: DIV14
Outline: as §1

DIV17 = tested on: DIV17
Outline: as §1

DIV30 = tested on: DIV30
Outline: as §1

Dd2 = tested on: Dd2
Outline: as §1

ECU = tested on: ECU
Outline: as §1

FAB9 = tested on: FAB9
Outline: as §1

GB4 = tested on: GB4
Outline: as §1

HB3 = tested on: HB3
Outline: as §1

ICS = tested on: ICS
Outline: as §1

JCK = tested on: JCK
Outline: as §1

N140 = tested on: N140
Outline: as §1

P94_40 = tested on: P94_40
Outline: as §1

PAD = tested on: PAD
Outline: as §1

PC15 = tested on: PC15
Outline: as §1

PC26 = tested on: PC26
Outline: as §1

PC49 = tested on: PC49
Outline: as §1

SC27B = tested on: SC27B
Outline: as §1

TAB109 = tested on: TAB109
Outline: as §1

TAB113 = tested on: TAB113
Outline: as §1

TAB165 = tested on: TAB165
Outline: as §1

Measured: Potency

CCOC(=O)c1cncn1[C@@H](C)c1ccccc1
inactive: all assays above
